Results: the supplement of paper PMC6555819

Legend:
Assay in all cases: PBM binding z-score (relative to random genomic background probes); higher = stronger binding; sequences stand for … in GC…GCGATTGACAGCGTAGAATGAAGG
[1] = system: FXR:RXRa (NR concentration 270 nM, RXRa partner concentration 90 nM)
Summary of the method: (§1)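 Binding buffer was PBS pH 7.4 with 2% milk, 0.02% Triton X-100, 1 mM DTT, 0.2 mg/mL BSA and 0.4 mg/ml salmon testes DNA. In it, ligand-free nuclear receptor dimers were incubated 1 h on custom Agilent 4×180K protein-binding microarrays carrying double-stranded probes. Antibodies against each partner (one per run) detected binding, and z-scores were calculated against random background probes after regression normalization of scanned fluorescence.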

[2] = system: LXRa:RXRa (NR concentration 270 nM, RXRa partner concentration 90 nM)
Summary of the method: as §1

[3] = system: LXRa homodimer (NR concentration 270 nM)
Summary of the method: as §1

[4] = system: LXRb:RXRa (NR concentration 270 nM, RXRa partner concentration 90 nM)
Summary of the method: as §1

[5] = system: LXRb homodimer (NR concentration 270 nM)
Summary of the method: as §1

[6] = system: PPARa:RXRa (NR concentration 270 nM, RXRa partner concentration 90 nM)
Summary of the method: as §1

[7] = system: PPARg:RXRa (NR concentration 180 nM, RXRa partner concentration 90 nM)
Summary of the method: as §1

[8] = system: PPARg:RXRa 270nM:90nM, anti-RXR (NR concentration 270 nM, RXRa partner concentration 90 nM)
Summary of the method: as §1

[9] = system: PPARg:RXRa 30nM:10nM, anti-RXR (NR concentration 30 nM, RXRa partner concentration 10 nM)
Summary of the method: as §1

[10] = system: PPARg:RXRa 90nM:30nM, anti-RXR (NR concentration 90 nM, RXRa partner concentration 30 nM)
Summary of the method: as §1

[11] = system: PPARg:RXRa DBDmut IVT, anti-RXR (DBD mutation: RXRa K156A/R161A, NR concentration 270 nM, RXRa partner concentration 90 nM)
Summary of the method: as §1

[12] = system: PPARg:RXRa IVT, anti-PPARg (NR concentration 270 nM, RXRa partner concentration 90 nM)
Summary of the method: as §1

[13] = system: PPARg DBDmut:RXRa IVT, anti-PPARg (DBD mutation: PPARg1 K132A/R137A, NR concentration 270 nM, RXRa partner concentration 90 nM)
Summary of the method: as §1

[14] = system: PPARg DBDmut IVT, anti-PPARg (DBD mutation: PPARg1 K132A/R137A, NR concentration 270 nM)
Summary of the method: as §1

[15] = system: PPARg homodimer (NR concentration 180 nM)
Summary of the method: as §1

[16] = system: PXR:RXRa (NR concentration 270 nM, RXRa partner concentration 90 nM)
Summary of the method: as §1

[17] = system: PXR homodimer (NR concentration 270 nM)
Summary of the method: as §1

[18] = system: RARa:RXR (NR concentration 270 nM, RXRa partner concentration 90 nM)
Summary of the method: as §1

[19] = system: RARa homodimer (NR concentration 270 nM)
Summary of the method: as §1

[20] = system: RARb:RXRa (NR concentration 270 nM, RXRa partner concentration 90 nM)
Summary of the method: as §1

| Sequence | PBM binding z-score [1] | PBM binding z-score [2] | PBM binding z-score [3] | PBM binding z-score [4] | PBM binding z-score [5] | PBM binding z-score [6] | PBM binding z-score [7] | PBM binding z-score [8] | PBM binding z-score [9] | PBM binding z-score [10] | PBM binding z-score [11] | PBM binding z-score [12] | PBM binding z-score [13] | PBM binding z-score [14] | PBM binding z-score [15] | PBM binding z-score [16] | PBM binding z-score [17] | PBM binding z-score [18] | PBM binding z-score [19] | PBM binding z-score [20] |
| --- | --- | --- | --- | --- | --- | --- | --- | --- | --- | --- | --- | --- | --- | --- | --- | --- | --- | --- | --- | --- |
| ACAGACAGGAGAGTGAAGGTAACTCAGCTGGACG | 0.399 | -0.127 | -0.128 | 0.0952 | 0.885 | 0.0627 | 0.928 | 0.616 | 0.213 | 0.343 | -0.0669 | 0.0769 | 0.725 | 0.294 | 0.433 | 0.0985 | 0.114 | 0.228 | 0.297 | 0.198 |
| TCTTGTAGATCAAAGGCTAAGAAAGCCGAAGCCT | 0.284 | 0.0908 | -0.472 | -0.0772 | -0.625 | 1.68 | 3.24 | 4.87 | 4.4 | 5.12 | 1.65 | 1.23 | 0.137 | 0.157 | -0.136 | -0.183 | -0.625 | 0.0326 | -0.389 | 0.153 |
| AGTCAAAGTTCATCTAGGGAACGTAAGATATGCT | 6.67 | 5.95 | 4.72 | 3.68 | 1.64 | 4.69 | 6.38 | 6.34 | 3.44 | 5.6 | 0.178 | 2.78 | 1.05 | 1.04 | 1.73 | 4.88 | 4.28 | 3.41 | 1.1 | 4.92 |
| CGTCGAAGTTCAAGGTAACGTAACAGAAAGCAGC | 2.59 | 2.34 | -0.0774 | 1.38 | -0.503 | 2.51 | 1.18 | 1.48 | 0.235 | 0.847 | -0.377 | 0.326 | 0.134 | -0.191 | 0.722 | 2.28 | 0.897 | 1.5 | -0.214 | 3.38 |
| CCTCCTGGGCCATCAGGTCATTGATATCAACGTT | 1.24 | 0.991 | 0.788 | 1.31 | 0.0311 | 1.73 | 0.38 | 1.29 | -0.255 | 0.67 | 0.202 | 1.81 | -1.18 | -0.736 | 0.643 | 1.34 | 0.852 | 2.16 | -0.969 | 1.99 |
| CATACAGGGTCACCTAGGCCAGAGTAGGGACGGC | 6.41 | 4.26 | 0.036 | 3.35 | 0.688 | 5.64 | 6.1 | 5.1 | 2.1 | 3.77 | 1.55 | 4.32 | 1.86 | 1.64 | 1.65 | 3.56 | 0.395 | 4.49 | 0.259 | 4.41 |
| TCTGCTAGGTCAGTTGGTCAGCTACCGAGCTGCC | 0.866 | 0.506 | -0.683 | -0.00907 | -0.0816 | 1.21 | 0.156 | 1.79 | 1.19 | 1.29 | 2.75 | 3.45 | 0.596 | 0.667 | -0.139 | 0.0735 | -0.891 | 0.438 | -0.931 | 3.14 |
| CGAACTAGGTCATCCAGGACAGTGAATACATTGA | 4.28 | 2.79 | 0.603 | 2.04 | 0.134 | 4.91 | 7.69 | 6.5 | 4.15 | 6.05 | 8.1 | 8.47 | 3.54 | 2.16 | 1.36 | 2.06 | 1.61 | 2.38 | 0.896 | 3.91 |
| CATACAGCGTCAGCTAGGCCAGAGTAGGGACGGC | -0.554 | -0.839 | -0.547 | -1.42 | -0.647 | -1.05 | 0.332 | -0.936 | -0.344 | -0.884 | -0.164 | -0.272 | -0.28 | 0.0344 | -0.557 | -1.3 | -0.659 | -0.799 | -0.655 | -0.287 |
| CCTATTAGTTGACCCTAAGGGCAACCGAAGCTCG | 4.38 | 3.57 | 1.02 | 3.56 | 1.04 | 4.53 | 1.6 | 3.34 | 0.981 | 2.19 | 0.775 | 1.82 | 0.412 | 0.556 | 3.19 | 4.25 | 1.16 | 4.62 | 2.32 | 2.93 |
| CCTTCCGGGTCACTGACAGGTTATAGCATTTGGA | 4.43 | 3.92 | 0.31 | 3.22 | 0.12 | 5.01 | 4.96 | 5.08 | 1.75 | 3.7 | 3.69 | 5.08 | 0.702 | -0.286 | 2.37 | 3.71 | 0.125 | 4.23 | 0.725 | 3.78 |
| AGTCAAAGTTCACTAGGTAACATAAGATTCAGCT | 4.79 | 5.28 | 3.12 | 3.27 | 1.4 | 4.86 | 7.49 | 6.62 | 3.82 | 5.79 | 2.79 | 5.27 | 1.65 | 1.65 | 3.16 | 4.33 | 3.16 | 2.97 | 2.25 | 4.79 |
| CCAACTAGGTCAAGGACAGTGAATCTCCGCACGC | 3.25 | 2.12 | 0.634 | 1.47 | 0.422 | 3.96 | 6.59 | 5.37 | 3.19 | 4.79 | 7.53 | 7.55 | 1.93 | 1.81 | 2.38 | 1.23 | 0.209 | 2.01 | 1.21 | 3.98 |
| CAAACTAGGTCAAAGATCAAAGTCGAGCCAACCA | 4.71 | 3.87 | 0.503 | 3.15 | 0.553 | 6.47 | 11.6 | 9.58 | 9.42 | 10.6 | 8.07 | 8.58 | 1.49 | 0.885 | 1.76 | 2.81 | 0.46 | 4.42 | 0.53 | 3.99 |
